The list is not random: actives were taken first. Their share in the collection is about 11%.
AMA1-RON2 inh = qHTS for Inhibitors of AMA1-RON; Towards Development of Antimalarial Drug Lead: Primary Screen | AID 720542, 2013 | Plasmodium falciparum AMA1 (3D7) - RON2 peptide interaction | 0.2% of 360,000 active | AlphaScreen AMA1-biotinylated RON2 peptide binding | Potency, µM (titrated, usually from 58.2 µM), for inactives: at the top dose activity change, negative = inhibition, hits mostly inhibitors;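 further: 0% = vehicle wells and -100% = peptide control; nearly all actives have a fitted effect of over 45% in size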
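AMA1 (3D7) with his tag at 25 nM final met compounds first, then biotinylated RON2 peptide at 25 nM; detection used donor plus acceptor beads, 10 µg/mL apiece, read by AlphaScreen after 30 min at room temperature.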
Pf growth 48h = Primary qHTS for delayed death inhibitors of the malarial parasite plastid, 48 hour incubation; 5.9% of 310,000 active; Potency, µM (top dose mostly 28.7 µM), without a hit: at the top dose activity change, negative = inhibition, usual class: inhibitors; P. falciparum luciferase growth in erythrocytes, 48 h; further: on the % scale 0 is the no-effect control and ±100 the full control effect
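Firefly luciferase activity from engineered P. falciparum reports growth; inhibitors lower the luminescent signal. Cultures contained 2% hematocrit erythrocytes at 0.1% final parasitemia.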
NS1 function inh = qHTS Assay for Inhibitors of Influenza NS1 Protein Function | Potency, µM (series often up to 46.1 µM), without a hit: at the top dose activity, positive = more growth | 0.4% of 270,000 active; calls by dose curve; further: actives are rising curves; nearly all actives have a fitted effect of over 50% in size
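Read-out: OD600 growth recovery of NS1-expressing budding yeast. Cells grown overnight at 30C in -URA glucose medium, washed, resuspended and diluted 1:100 in 2% galactose assay medium, pH 6.0. Same strain lacking NS1 served as positive control.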
Sm TGR block = qHTS Assay for the Inhibitors of Schistosoma Mansoni Peroxiredoxins | Schistosoma mansoni thioredoxin glutathione reductase (TGR), Q962Y6 | purified TGR, DTNB reduction, TNB absorbance 405 nm | Potency, µM (top dose mostly 114 µM), for the others: at the highest dose activity change, negative = inhibition, usual class: inhibitors | 3% of 360,000 active; further: on the % scale 0 is the no-effect control and ±100 the full control effect; nearly all actives have a fitted effect of over 60% in size
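Kinetic colorimetric format: TGR-catalysed, NADPH-driven DTNB reduction monitored via TNB absorbance. Enzyme dispensed at 20 nM; compound exposure 15 min at room temperature before reaction start.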
Pf growth 96h = Primary qHTS for delayed death inhibitors of the malarial parasite plastid, 96 hour incubation | Potency, µM (top dose mostly 28.7 µM), inactives show top-dose activity change, negative = inhibition, most hits filed as inhibitors | P. falciparum luciferase reporter growth, 96 h | 6.9% of 320,000 active | AID 504834, 2011; further: on the % scale 0 is the no-effect control and ±100 the full control effect
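Infected RBCs, 2% Hct / 0.05% parasitemia final; luciferase-reporter P. falciparum; cpd 96 h, 37 C, 5% CO2; luciferase detection reagent; luminescence.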
Active calls of the source: *; ? = inconclusive; . = not tested or not shown; [ ] = another dose, or the depositor's remark. Unless noted, the call rests on the fitted dose curve; in most records, active means well fitted curve in the direction sought with a large enough effect; inconclusive means small, poorly fitted or top-dose-only effect, or another doubt; inactive means no such curve, though single readings can be large; an effect the other way counts as inactive or inconclusive. Potency means the concentration at half of the fitted maximal effect.

SMILES	AMA1-RON2 inh	Pf growth 48h	NS1 function inh	Sm TGR block	Pf growth 96h
Clc1cc2cccnc2c2ncccc12	-6.0%	11.7µM*	.	-25.9%	11.7µM*
Oc1ccc(C[C@H]2CNCCN2CCc2cccc(F)c2)cc1	1.0%	?	.	1.3%	?
O=C(Nc1ccccc1)c1cc(C2CCCCN2S(=O)(=O)c2ccc(F)cc2F)on1 (stereo unspecified)	-7.4%	.	.	.	.
CC1CCN(C(c2cccs2)c2nnnn2Cc2ccccc2)CC1 (stereo unspecified)	4.3%	.	-48.7%	10.7%	2.62µM*
O=c1c(-c2ccc(Cl)cc2)c[nH]n1-c1ccccc1	-5.8%	8.28µM*	-5.3%	26.4%	13.1µM*
CSC(=S)N/N=C(\C)c1ccc(Br)cc1	-1.7%	?	-1.3%	0.2%	73.9%
CCC(=O)c1ccc(OCC(O)CNCCc2ccc(Cl)cc2)cc1 (stereo unspecified)	4.9%	11.7µM*	1.9%	-8.1%	?
CC(=O)N1CCN(Cc2nc3cc([N+](=O)[O-])ccc3n2C)CC1	2.0%	14.3%	5.4%	92.6%	26.4%
COc1ccc(C(C)=O)cc1Cn1nc(C)c([N+](=O)[O-])c1C	39.0%	18.5µM*	.	2.2%	?
Cc1c(N=NC2=C(O)CC(C)(C)CC2=O)c(=O)n(-c2ccccc2)n1C	128.0%	-20.7%	0.7%	12.6µM*	2.08µM*
Cc1ccc(CN2C3CCCC2CC(NC(=O)c2ccc(F)cc2)C3)cc1 (stereo unspecified)	0.8%	10.4µM*	-9.9%	-29.5%	25.2%
O=C(Nc1cccc2ccccc12)/C(=C/c1ccc([N+](=O)[O-])cc1)NC(=O)c1ccccc1	-10.1%	?	?	3.1%	9.28µM*
COc1ccc(NC(=O)C23CC4CC(C2)CC(c2ccc(C)cc2)(C4)C3)cc1	-22.7%	?	-2.9%	4.1%	23.7%
c1ccc2c(CN3CCN(C4CCCCC4)CC3)c[nH]c2c1	4.4%	6.57µM*	15.0%	-24.4%	11.7µM*
Cc1ccc(NC(=O)CCn2c(=O)c3cccn3c3ccccc32)c(C)c1	-13.2%	?	-6.6%	-0.7%	13.1µM*
Cc1c(/C(O)=C2\C(=O)C(=O)N(CCN(C)C)C2c2ccccc2)cnn1-c1ccccc1 (stereo unspecified)	-11.9%	131.0%	5.6%	12.6µM*	201.9%
CC(C)(C)OC(=O)NCCCCCNC(=O)c1[nH]cnc1C(=O)N[C@@H](CCCCNC(=O)OC(C)(C)C)C(=O)OC(C)(C)C	138.0%	9.28µM*	8.8%	0.8%	0.0%
COc1ccc(F)cc1S(=O)(=O)Nc1ccc2c(c1)CCCN2C(=O)c1cccs1	.	.	.	-1.8%	.
N#Cc1cc([N+](=O)[O-])ccc1NCCCn1ccnc1	-16.8%	9.9%	11.1%	-7.0%	-0.5%
CC1CCc2c(sc(NC(=O)c3cc4nc(-c5ccc(Cl)cc5)cc(C(F)(F)F)n4n3)c2C#N)C1 (stereo unspecified)	.	.	.	-7.0%	.
CN(Cc1ccccc1)C(=O)COC(=O)c1cc2ccccc2oc1=O	1.6%	.	.	.	.
CCCC(=O)NC(Oc1ccccc1Cl)C(Cl)(Cl)Cl (stereo unspecified)	0.2%	23.4%	-6.3%	12.6µM*	36.6%
O=C1c2ccccc2C(=O)N1CC(O)COc1ccc(Br)cc1 (stereo unspecified)	-1.5%	97.7%	-8.3%	-24.0%	?
COc1ccc(-n2cnnc2SCc2ncc(-c3ccccc3)o2)cc1	-10.1%	0.0%	-3.7%	?	?
Cc1ccc(CSc2ccc3nnc(-c4ccccn4)n3n2)cc1	-9.5%	2.94µM*	.	-2.8%	10.4µM*
SMILES	AMA1-RON2 inh	Pf growth 48h	NS1 function inh	Sm TGR block	Pf growth 96h
Clc1cccc(Cc2c(C3CCCCC3)nc3ccc(Br)cn23)c1	-6.7%	.	.	.	.
COc1ccc(CNC(=O)c2ccncc2)cc1	-13.4%	1.1%	-1.1%	5.4%	3.29µM*
CC(C)c1ccc(OCC(O)CNC(C)c2ccccc2)cc1 (stereo unspecified)	10.3%	4.65µM*	-0.7%	-4.4%	?
COC(=O)[C@H](Cc1ccccc1)NC(=O)C1CCN(C(=O)[C@H](C)NS(=O)(=O)c2ccc(C)cc2)CC1	-10.1%	?	-7.1%	-1.0%	?
Fc1cc2ncn(Cc3ccccc3)c2cc1F	3.6%	-15.4%	-11.3%	56.2µM*	-2.6%[5.75 µM]
CN(Cc1cccs1)C(=O)C1CC(=O)N(Cc2ccccc2)C1 (stereo unspecified)	37.1%	36.0%	.	6.2%	34.4%
O=C(NC(=S)Nc1cccc2ncccc12)c1cccs1	-5.9%	59.4%	18.9%	3.98µM*	23.2%
C[C@@H]1CN[C@H](CCO)/C1=C\c1ccccc1	0.0%	.	.	.	.
S=C(NCCc1c[nH]c2ccccc12)NC1CCCCC1	-14.1%	23.5%	.	2.3%	-1.8%
CC1CCCCN1C(=O)CSc1nc2ccccc2n1CC(=O)N1CCc2ccccc21 (stereo unspecified)	-5.4%	?	?	1.2%	42.1%
C#CCOCCOCCOCCNc1nc(N2CCN(C(=O)Cn3cc(CC(C)O)nn3)CC2)nc(N2CCN(C(=O)[C@H](CCCCN)n3cc(CC(C)O)nn3)CC2)n1 (stereo partly specified)	-3.3%	.	.	.	.
Cc1ccc(OCC(=O)OCc2nc3scc(-c4ccccc4)c3c(=O)[nH]2)cc1C	12.3%	2.9%	.	-10.9%	3.0%
COc1ccc(CCC(=O)N2CCCC(Nc3ccc(C)c(C)c3)C2)cc1OC (stereo unspecified)	-21.7%	-26.0%	0.3%	-18.4%	?
CC(=O)Nc1ccc(OC(=O)N(C)c2ccc(C)cc2)cc1	-3.0%	?	-22.4%	1.2%	9.28µM*
CCc1ccccc1NC(=O)CN1CCN(C(=O)CNC(=O)c2ccc(-c3ccccc3)cc2)CC1	-1.9%	?	.	-2.8%	?
Cc1c(C)c2cccnc2c2ncccc12	-77.6%	1.85µM*	.	-2.7%	?
C[n+]1c2n(c3ccccc31)N=C(c1ccc(Cl)cc1)CS2	100.2%	-23.1%	-25.7%	-7.2%	16.5%
Cc1ccc2c(C(=O)CN3CCC(C(N)=O)CC3)c(C)[nH]c2c1	.	13.7%	0.2%	35.5µM*	9.7%
